In PubChem BioAssay one finds growth inhibition, inhibition and outcome data, which are given here for 20 compounds.

A number with no mark means an inactive call. For some of these results: Entries with a potency or affinity are not part of this list. Active and inactive are the calls of the source. Unless noted, the rule behind the calls is not given here.

Experiment [1] in a line: antimalarial activity against Dd2 strain (AID 2302;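 active = growth inhibition above 50% at the single 2 µM test dose, taken to imply half-maximal potency below 2 µM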;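 note: 0% = DMSO untreated growth and 100% = chloroquine plus artemisinin killed control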). Particulars: P. falciparum Dd2 in RBCs, LDH growth readout, 72 h; at 2 µM; stronger effect = higher value.
Experiment [2] in a line: HepG2 cytotoxicity, primary screen, cytotoxicity control for P. falciparum antimalarial project, cell-based, ATP luminescence (AID 2303;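 active = inhibition above 50%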;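 note: 0% = DMSO wells and 100% = digitonin-killed cells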). Particulars: HepG2 viability, 24-48 h, at 10 µM, stronger effect = higher value.
Experiment [3] deals with L-lactate dehydrogenase (Plasmodium falciparum (isolate CDC / Honduras)) (UniProt Q27743). As to the kind of experiment: PfLDH activity inhibition – cell lysate, 3D7 strain, counter-screen for P. falciparum growth inhibition project (AID 2304).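 Note: 0% = vehicle and 100% = reference inhibitor.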 As to conditions: P. falciparum 3D7 crude extract, LDH APAD/NBT absorbance; at 2 µM; stronger effect = higher value. In general terms: The purpose of a counterscreen is to sort out artefacts and off-target activity.
Sequence of L-lactate dehydrogenase (Plasmodium falciparum (isolate CDC / Honduras)) (Q27743 whole entry, looked up): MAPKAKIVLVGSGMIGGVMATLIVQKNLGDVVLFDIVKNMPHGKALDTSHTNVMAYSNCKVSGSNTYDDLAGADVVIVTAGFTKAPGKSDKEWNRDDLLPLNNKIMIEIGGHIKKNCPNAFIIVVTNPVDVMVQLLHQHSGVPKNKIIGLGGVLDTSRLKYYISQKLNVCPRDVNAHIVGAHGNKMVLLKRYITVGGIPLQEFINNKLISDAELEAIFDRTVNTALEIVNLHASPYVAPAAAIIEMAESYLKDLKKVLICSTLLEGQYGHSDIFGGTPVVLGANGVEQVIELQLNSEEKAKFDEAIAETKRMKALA

A short description of experiment [4]: inhibition of 3D7 malaria parasite growth – strain 3D7 (AID 2306).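 Note: 0% = DMSO wells and 100% = chloroquine plus artemisinin control wells.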 Particulars: P. falciparum 3D7 erythrocytic growth, LDH absorbance, 72 h; at 2 µM; stronger effect = higher value.
The target in experiment [5] is Calcium-dependent protein kinase 1 (Plasmodium falciparum (isolate 3D7)) (UniProt P62344). Kind of experiment: PfCDPK1 kinase inhibitors, biochemical, TCAMS library (AID 1159585; cut-off not given, nearly all actives have IC50 up to about 0.98 µM;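 note: inhibitors leave more ATP so luminescence rises with inhibition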). Particulars: recombinant PfCDPK1, Kinase-Glo ATP depletion luminescence. A general note: Kinase-Glo measures the ATP left after a reaction by luminescence.
Sequence of Calcium-dependent protein kinase 1 (Plasmodium falciparum (isolate 3D7)) (P62344 whole entry, looked up): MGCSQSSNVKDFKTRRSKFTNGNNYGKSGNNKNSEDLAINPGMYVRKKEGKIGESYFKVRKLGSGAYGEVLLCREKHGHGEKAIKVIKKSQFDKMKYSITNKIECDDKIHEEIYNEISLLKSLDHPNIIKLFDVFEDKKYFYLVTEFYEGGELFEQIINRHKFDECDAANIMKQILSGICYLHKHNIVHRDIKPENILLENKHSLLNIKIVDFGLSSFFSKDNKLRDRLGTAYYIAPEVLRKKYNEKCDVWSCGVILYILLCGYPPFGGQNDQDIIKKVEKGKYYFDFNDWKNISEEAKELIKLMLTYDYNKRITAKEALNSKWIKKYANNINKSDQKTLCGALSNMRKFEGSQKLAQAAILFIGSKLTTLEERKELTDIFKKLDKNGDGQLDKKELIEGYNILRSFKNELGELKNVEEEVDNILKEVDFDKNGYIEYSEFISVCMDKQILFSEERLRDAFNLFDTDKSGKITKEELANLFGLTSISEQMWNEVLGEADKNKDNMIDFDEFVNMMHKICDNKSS
In experiment [6] the target is Plasmodium falciparum protein kinase 6 (PK6, PF3D7_1337100) (UniProt Q8IDW1). As to the kind of experiment: PfPK6 kinase inhibitors, biochemical, TCAMS library (AID 1159586). Particulars: recombinant PfPK6, Kinase-Glo ATP depletion luminescence.
Sequence of Plasmodium falciparum protein kinase 6 (PK6, PF3D7_1337100) (Q8IDW1 1-305): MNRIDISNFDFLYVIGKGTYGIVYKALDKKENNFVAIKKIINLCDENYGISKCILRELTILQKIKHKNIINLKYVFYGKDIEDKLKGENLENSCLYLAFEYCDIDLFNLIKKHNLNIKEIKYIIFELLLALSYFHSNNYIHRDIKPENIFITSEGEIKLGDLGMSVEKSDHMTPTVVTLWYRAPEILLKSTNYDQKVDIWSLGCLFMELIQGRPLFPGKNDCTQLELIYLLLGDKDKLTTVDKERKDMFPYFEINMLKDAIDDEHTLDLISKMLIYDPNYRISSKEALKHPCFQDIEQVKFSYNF
The target of experiment [7] is Protein kinase 7 (PK7), Plasmodium falciparum 3D7 (PF3D7_0213400) (UniProt Q7YTF7). As to the kind of experiment: inhibition of Plasmodium PK7 catalytic activity – biochemical, TCAMS antimalarial set, Kinase-Glo luminescence (AID 1159587). Particulars: recombinant PfPK7, Kinase-Glo ATP depletion luminescence.
Sequence of Protein kinase 7 (PK7), Plasmodium falciparum 3D7 (PF3D7_0213400) (Q7YTF7 1-343): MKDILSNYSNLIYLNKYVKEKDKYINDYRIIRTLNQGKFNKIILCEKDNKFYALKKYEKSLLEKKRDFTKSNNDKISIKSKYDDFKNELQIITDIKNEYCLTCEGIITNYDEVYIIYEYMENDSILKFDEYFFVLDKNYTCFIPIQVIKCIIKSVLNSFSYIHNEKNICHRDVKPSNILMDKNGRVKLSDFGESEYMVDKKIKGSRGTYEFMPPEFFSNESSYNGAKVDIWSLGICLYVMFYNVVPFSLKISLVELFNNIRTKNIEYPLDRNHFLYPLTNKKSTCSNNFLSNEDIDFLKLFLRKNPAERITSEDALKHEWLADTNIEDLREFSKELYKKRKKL
The target in experiment [8] is Calcium-dependent protein kinase 4 (Plasmodium falciparum (isolate 3D7)) (UniProt Q8IBS5). Kind of experiment: PfCDPK4 kinase inhibitors, biochemical, TCAMS library (AID 1159588; cut-off not given, nearly all actives have IC50 up to about 0.91 µM). Particulars: recombinant PfCDPK4, Kinase-Glo ATP depletion luminescence.
Sequence of Calcium-dependent protein kinase 4 (Plasmodium falciparum (isolate 3D7)) (Q8IBS5 whole entry, looked up): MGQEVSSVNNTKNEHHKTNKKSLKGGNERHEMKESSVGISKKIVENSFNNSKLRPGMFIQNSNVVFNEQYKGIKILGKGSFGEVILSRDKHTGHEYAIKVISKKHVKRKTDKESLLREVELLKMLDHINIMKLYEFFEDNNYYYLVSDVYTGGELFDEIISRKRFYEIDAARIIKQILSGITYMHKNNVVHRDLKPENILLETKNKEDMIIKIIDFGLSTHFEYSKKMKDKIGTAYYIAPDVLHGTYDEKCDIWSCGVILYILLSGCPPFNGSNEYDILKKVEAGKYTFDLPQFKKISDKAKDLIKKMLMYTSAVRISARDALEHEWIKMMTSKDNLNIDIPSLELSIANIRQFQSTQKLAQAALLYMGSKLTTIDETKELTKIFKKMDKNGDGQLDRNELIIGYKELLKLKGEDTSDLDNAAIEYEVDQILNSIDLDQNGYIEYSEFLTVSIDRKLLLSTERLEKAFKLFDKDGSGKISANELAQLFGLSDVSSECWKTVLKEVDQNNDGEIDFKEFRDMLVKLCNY

As for `CC1CCN(CC[C@H]2CCCN2S(=O)(=O)c2cccc(NC(=O)c3ccc(-c4ccccc4)cc3)c2)CC1`, the growth inhibition in experiment [1] was 36%; in experiment [4] it was 87% (active). Also, the inhibition (commonly the change of the read-out against control, counted positive when it falls) in experiment [2] is 38%; in experiment [3] it was -6%. Also, the result in experiment [5], in experiment [6], in experiment [7] and in experiment [8] was inactive.
`CN(C)CCNCc1cccc(-c2ccc3c(Nc4ccc(Oc5ccccc5)cc4)ccnc3c2)c1`: the values for the growth inhibition in experiment [1] and in experiment [4] were 99% (active) and 101% (active), respectively. Moreover, the inhibition was 31% in experiment [2] and 2% in experiment [3]. Besides, the outcome in experiment [5], in experiment [6], in experiment [7] and in experiment [8] was inactive.
Turning to `O=C(CCNc1ccnc(NCCc2ccc(F)cc2)n1)Nc1ccccc1`, the growth inhibition in experiment [1] is 10%; in experiment [4], 95% (active). For the same compound, the results for the inhibition in experiment [2] and in experiment [3] were 9% and -4%, respectively. In addition, the outcome in experiment [5], in experiment [6], in experiment [7] and in experiment [8] was inactive.
On to `CCCCCCC(N)c1ccc(OCCCOc2ccc(C(N)CCCCCC)cc2)cc1` (stereo not given), for which the growth inhibition in experiment [1] was 70% (active); in experiment [4], 88% (active). The figures for the inhibition in experiment [2] and in experiment [3] were 100% (active) and 1%, respectively. Also, the outcome in experiment [5], in experiment [6], in experiment [7] and in experiment [8] was inactive.
As to `O=C(/C=C/c1ccc(Cl)c(Cl)c1)NCCCCCN1CCC(NC(=S)Nc2ccc(Cl)cc2Cl)CC1`, the growth inhibition in experiment [1] was 47%; in experiment [4], 99% (active). In addition, the figures for the inhibition in experiment [2] and in experiment [3] were 53% (active) and -1%, respectively. Besides, the result in experiment [5], in experiment [6], in experiment [7] and in experiment [8] was inactive.
For the compound `Cc1ccc2c(NC(=O)Nc3ccc(N(C)C)cc3)cc(C)nc2c1`, the growth inhibition in experiment [1] was 20%; in experiment [4], 98% (active). Further, the results for the inhibition in experiment [2] and in experiment [3] were -6% and 0%, respectively. The result in experiment [5], in experiment [6], in experiment [7] and in experiment [8] was inactive.
Turning to `Cc1cc(OCCCN2CCCCC2)ccc1NC(=O)COc1ccc(Cl)cc1C(=O)c1cc(Cl)cc(C#N)c1`, the growth inhibition in experiment [1] was 16%; in experiment [4] it was 93% (active). Besides, the inhibition in experiment [2] was 28%; in experiment [3], -8%. The result in experiment [5], in experiment [6], in experiment [7] and in experiment [8] was inactive.
Regarding `COc1ccc2nc3cc(Cl)ccc3c(NCCCO)c2c1`, the growth inhibition in experiment [1] and in experiment [4] was 100% (active) each time. In addition, the figures for the inhibition in experiment [2] and in experiment [3] were 32% and -1%, respectively. Further, the result in experiment [5], in experiment [6], in experiment [7] and in experiment [8] was inactive.
For the compound `Cc1cc(NN=Cc2ccc(Cl)cc2)c2cc(C(F)(F)F)ccc2n1`, the growth inhibition in experiment [1] is 32%; in experiment [4], 91% (active). Besides, the inhibition in experiment [2] is 0%; in experiment [3], -5%. The result in experiment [5], in experiment [6], in experiment [7] and in experiment [8] was inactive.
In the case of `COc1cc(OC)c(OC)cc1C=NNc1cc(C)nc2ccccc12`, the growth inhibition was 95% (active) in experiment [1] and 100% (active) in experiment [4]. Moreover, the inhibition is 5% in experiment [2] and 0% in experiment [3]. Further, the result in experiment [5], in experiment [6], in experiment [7] and in experiment [8] was inactive.
As for `O=C1CSc2ccc(CNC3CCN(CCc4c(Cl)cnc5ccc(F)cc45)CC3)nc2N1`, the growth inhibition is 52% (active) in experiment [1] and 98% (active) in experiment [4]. Moreover, the results for the inhibition in experiment [2] and in experiment [3] were 21% and -2%, respectively. Also, the outcome in experiment [5], in experiment [6], in experiment [7] and in experiment [8] was inactive.
Take `c1ccc(CCNCc2ccc(-c3ccc(CNC4CCN(Cc5ccccc5)CC4)cc3)nc2)cc1`: the growth inhibition in experiment [1] is 99% (active); in experiment [4] it was 101% (active). Also, the inhibition is 34% in experiment [2] and -1% in experiment [3]. Besides, the result in experiment [5], in experiment [6], in experiment [7] and in experiment [8] was inactive.
`Cc1cc(C)c(NC(=O)NC2CCN(CCCCCNC(=O)/C=C/c3ccc(Cl)c(Cl)c3)C2)c(C)c1` (stereo not given): the growth inhibition in experiment [1] was 48%; in experiment [4], 99% (active). Also, the inhibition in experiment [2] is 23%; in experiment [3] it was 1%. Moreover, the outcome in experiment [5], in experiment [6], in experiment [7] and in experiment [8] was inactive.
Turning to `CS(=O)(=O)c1cccc(-c2ccc3oc(C(N)=O)c(NC(=O)c4cccs4)c3c2)c1`, the values for the growth inhibition in experiment [1] and in experiment [4] were 77% (active) and 86% (active), respectively. Also, the inhibition in experiment [2] is 11%; in experiment [3] it was -8%. The result in experiment [5], in experiment [6], in experiment [7] and in experiment [8] was inactive.
`CSc1cccc(Nc2nc3ccc(S(=O)(=O)NC(C)C(C)C)cc3n2[C@H](C)C(C)(C)C)c1` (stereo not given in full): the growth inhibition in experiment [1] is 98% (active); in experiment [4], 97% (active). Moreover, the inhibition in experiment [2] is -10%; in experiment [3], 0%. In addition, the outcome in experiment [5], in experiment [6], in experiment [7] and in experiment [8] was inactive.
As to `CN1CCN(c2ccc(-c3cccc(NC(=O)c4cccc([N+](=O)[O-])c4)c3)nn2)CC1`, the growth inhibition is 35% in experiment [1] and 99% (active) in experiment [4]. Further, the inhibition is 21% in experiment [2] and -1% in experiment [3]. For the same compound, the result in experiment [5], in experiment [6], in experiment [7] and in experiment [8] was inactive.
Consider `CCNc1cc(C(=O)N[C@@H](Cc2ccccc2)[C@H](O)CNCCc2cccc3ccccc23)cc(N2CCCC2=O)c1`, for which the growth inhibition was 39% in experiment [1] and 86% (active) in experiment [4]. Besides, the inhibition in experiment [2] was 12%; in experiment [3], 3%. Besides, the result in experiment [5], in experiment [6], in experiment [7] and in experiment [8] was inactive.
Take `CCOc1ccc2nc(C)cc(NN=Cc3ccccc3Cl)c2c1`: the values for the growth inhibition in experiment [1] and in experiment [4] were 100% (active) and 101% (active), respectively. The inhibition in experiment [2] is 11%; in experiment [3] it was -4%. For the same compound, the outcome in experiment [5], in experiment [6], in experiment [7] and in experiment [8] was inactive.
Regarding `COc1ccccc1C1CCN(CCCCNC(=O)c2ccc(/C=C/c3cc(Cl)cc(Cl)c3)cc2)CC1`, the growth inhibition in experiment [1] was 30%; in experiment [4], 96% (active). Besides, the inhibition in experiment [2] is 36%; in experiment [3], 9%. Further, the outcome in experiment [5], in experiment [6], in experiment [7] and in experiment [8] was inactive.
For `CCC(C)(C)n1c(C)cc2c3c(N)nc(N)nc3ccc21`, the growth inhibition in experiment [1] was 85% (active); in experiment [4], 97% (active). The inhibition in experiment [2] is 69% (active); in experiment [3], 1%. Besides, the outcome in experiment [5], in experiment [6], in experiment [7] and in experiment [8] was inactive.
